Experimental data taken from paper PMC9911399, “Two distinct binding modes provide the RNA-binding protein RbFox with extraordinary sequence specificity”.
Residue numbers refer to the chain shown, from its start. The full ranking holds about 16,000 sequences; the median of “ka relative to ugcaugu” is about 0.096, and the highest 2% start at about 0.35. The list comes from a sample in which the highest values are over-represented; it also holds similar and randomly drawn sequences.

B1: CGCCCUU (DNA:RNA)
RNA: GGGAGACCGGAAUUCAGAUUGUCCCGCCCUUUUAAAUCCCGUCGUAGCCACCA
DNA 1: CAATCTGAATTCCGGTCTCCC
DNA 2: TGGTGGCTACGACGGGATT
B2: UCGUUAU (DNA:RNA)
RNA: B1 RNA with C25U, G26C, C27G, C28U, C29U, U30A
DNA 1: CAATCTGAATTCCGGTCTCCC
DNA 2: TGGTGGCTACGACGGGATT
B3: UGUAUUC (DNA:RNA)
RNA: B1 RNA with C25U, C27U, C28A, C29U, U31C
DNA 1: CAATCTGAATTCCGGTCTCCC
DNA 2: TGGTGGCTACGACGGGATT
B4: UGUCGUA (DNA:RNA)
RNA: B1 RNA with C25U, C27U, C29G, U31A
DNA 1: CAATCTGAATTCCGGTCTCCC
DNA 2: TGGTGGCTACGACGGGATT
B5: UGUUAAA (DNA:RNA)
RNA: B1 RNA with C25U, C27U, C28U, C29A, U30A, U31A
DNA 1: CAATCTGAATTCCGGTCTCCC
DNA 2: TGGTGGCTACGACGGGATT
B6: UGUAUGC (DNA:RNA)
RNA: B1 RNA with C25U, C27U, C28A, C29U, U30G, U31C
DNA 1: CAATCTGAATTCCGGTCTCCC
DNA 2: TGGTGGCTACGACGGGATT
B7: UGUAGGG (DNA:RNA)
RNA: B1 RNA with C25U, C27U, C28A, C29G, U30G, U31G
DNA 1: CAATCTGAATTCCGGTCTCCC
DNA 2: TGGTGGCTACGACGGGATT
B8: UGUAUGG (DNA:RNA)
RNA: B1 RNA with C25U, C27U, C28A, C29U, U30G, U31G
DNA 1: CAATCTGAATTCCGGTCTCCC
DNA 2: TGGTGGCTACGACGGGATT
B9: CGUAAUG (DNA:RNA)
RNA: B1 RNA with C27U, C28A, C29A, U31G
DNA 1: CAATCTGAATTCCGGTCTCCC
DNA 2: TGGTGGCTACGACGGGATT
B10: UGUAUGA (DNA:RNA)
RNA: B1 RNA with C25U, C27U, C28A, C29U, U30G, U31A
DNA 1: CAATCTGAATTCCGGTCTCCC
DNA 2: TGGTGGCTACGACGGGATT
B11: UGUAGGC (DNA:RNA)
RNA: B1 RNA with C25U, C27U, C28A, C29G, U30G, U31C
DNA 1: CAATCTGAATTCCGGTCTCCC
DNA 2: TGGTGGCTACGACGGGATT
B12: UGUAAUC (DNA:RNA)
RNA: B1 RNA with C25U, C27U, C28A, C29A, U31C
DNA 1: CAATCTGAATTCCGGTCTCCC
DNA 2: TGGTGGCTACGACGGGATT
B13: UGUAAUG (DNA:RNA)
RNA: B1 RNA with C25U, C27U, C28A, C29A, U31G
DNA 1: CAATCTGAATTCCGGTCTCCC
DNA 2: TGGTGGCTACGACGGGATT
B14: UGUGUGG (DNA:RNA)
RNA: B1 RNA with C25U, C27U, C28G, C29U, U30G, U31G
DNA 1: CAATCTGAATTCCGGTCTCCC
DNA 2: TGGTGGCTACGACGGGATT
B15: UGCUAAU (DNA:RNA)
RNA: B1 RNA with C25U, C28U, C29A, U30A
DNA 1: CAATCTGAATTCCGGTCTCCC
DNA 2: TGGTGGCTACGACGGGATT
B16: AGCGUUA (DNA:RNA)
RNA: B1 RNA with C25A, C28G, C29U, U31A
DNA 1: CAATCTGAATTCCGGTCTCCC
DNA 2: TGGTGGCTACGACGGGATT
B17: GUGCUCG (DNA:RNA)
RNA: B1 RNA with C25G, G26U, C27G, C29U, U30C, U31G
DNA 1: CAATCTGAATTCCGGTCTCCC
DNA 2: TGGTGGCTACGACGGGATT
B18: CUUACCA (DNA:RNA)
RNA: B1 RNA with G26U, C27U, C28A, U30C, U31A
DNA 1: CAATCTGAATTCCGGTCTCCC
DNA 2: TGGTGGCTACGACGGGATT
B19: GAGUGUA (DNA:RNA)
RNA: B1 RNA with C25G, G26A, C27G, C28U, C29G, U31A
DNA 1: CAATCTGAATTCCGGTCTCCC
DNA 2: TGGTGGCTACGACGGGATT
B20: CAGCCAU (DNA:RNA)
RNA: B1 RNA with G26A, C27G, U30A
DNA 1: CAATCTGAATTCCGGTCTCCC
DNA 2: TGGTGGCTACGACGGGATT

molecular target: T1, RBFOX1 RRM RbFoxmut (Fox-RRM*) (Homo sapiens, UniProt Q9NWB1 109-208, R118D;E147R;N151S;E152T); experiment: EMSA; HiTS-Eq, 1 nM pool, 10 min; buffer printed only for the single-RNA assays: 10 mM Tris pH 7.5, 150 mM NaCl, 3.4 mM EDTA, 0.001% NP-40, 30 C; conditions: tags: His6 N-terminal (pET28a); label: 5' 32P
T1 sequence: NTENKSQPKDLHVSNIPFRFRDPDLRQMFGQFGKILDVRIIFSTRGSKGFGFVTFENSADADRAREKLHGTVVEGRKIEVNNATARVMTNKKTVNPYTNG
Outline: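 Purified RbFox RRM (wild type or mutant) was equilibrated for 10 min in 50 µL with 1 nM of a 5′-radiolabelled pool of RNA with 7 randomized nucleotides, its flanks annealed to DNA oligonucleotides, across increasing protein concentrations. Free RNA was separated by 8% native PAGE, excised, reverse-transcribed, PCR-barcoded and sequenced on an Illumina HiSeq 2500. Relative association constants came from read-count changes of each variant against the control reaction, normalised to the cognate motif.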

**Q.** For B1, which binding signal is on record?
**A.** 0.0724 KA relative to UGCAUGU

**Q.** How did the binding signal turn out when B2 was run?
**A.** 0.11 KA relative to UGCAUGU

**Q.** Which binding signal does the source give for B3 here?
**A.** 0.207 KA relative to UGCAUGU

**Q.** For B4, which binding signal is on record?
**A.** 0.13 KA relative to UGCAUGU

**Q.** Which binding signal does the source give for B5 here?
**A.** 0.11 KA relative to UGCAUGU

**Q.** With B6 as the binder, how does the binding signal read?
**A.** 0.684 KA relative to UGCAUGU

**Q.** B7 was tested. Which binding signal did it give?
**A.** 0.0751 KA relative to UGCAUGU

**Q.** With B8 as the binder, how does the binding signal read?
**A.** 0.394 KA relative to UGCAUGU

**Q.** B9 was tested. Which binding signal did it give?
**A.** 0.157 KA relative to UGCAUGU

**Q.** Which binding signal does the source give for B10 here?
**A.** 0.44 KA relative to UGCAUGU

**Q.** B11 was tested. Which binding signal did it give?
**A.** 0.115 KA relative to UGCAUGU

**Q.** With B12 as the binder, how does the binding signal read?
**A.** 0.157 KA relative to UGCAUGU

**Q.** With B13 as the binder, how does the binding signal read?
**A.** 0.381 KA relative to UGCAUGU

**Q.** B14 was tested. Which binding signal did it give?
**A.** 0.173 KA relative to UGCAUGU

**Q.** B15 was tested. Which binding signal did it give?
**A.** 0.0977 KA relative to UGCAUGU

**Q.** B16 was tested. Which binding signal did it give?
**A.** 0.113 KA relative to UGCAUGU

**Q.** With B17 as the binder, how does the binding signal read?
**A.** 0.226 KA relative to UGCAUGU

**Q.** For B18, which binding signal is on record?
**A.** 0.0834 KA relative to UGCAUGU

**Q.** B19 was tested. Which binding signal did it give?
**A.** 0.258 KA relative to UGCAUGU

**Q.** For B20, which binding signal is on record?
**A.** 0.0919 KA relative to UGCAUGU
